Assay outcomes deposited in PubChem by National Center for Advancing Translational Sciences (NCATS).
Only some compounds are listed: those with a hit (about 1.4% of all), similar ones and a draw of the others.
GLS inh – blocks human kidney-isoform glutaminase activity; 410,000 compounds, 0.21% hits; AID 624170; Potency, µM (top dose mostly 45.5 µM), usual class: inhibitors; GLS enzymatic activity, qHTS titration
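hKGA; 45 mM KH2PO4 pH 8.2 + 0.02% Tween-20; cpd via pin tool; 1 mM Gln soln; GluOx/HRP/Amplex Red; RT 30 min; fluor. t0 & final.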
LDHA inh – blocks human lactate dehydrogenase A | purified LDHA, NADH/diaphorase-resazurin fluorescence; stronger effect = lower value | activity change, % (values are at about 110 or 230 µM) | 480,000 compounds, 0.15% hits; in the data active means activity change below about -30%; inconclusive means mostly about -25% to -30%
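Human LDH5 (2 nM) was incubated with 0.06 mM NADH and 0.2 mM pyruvate for 5 min at room temperature in Tris pH 7.4. Remaining NADH was coupled through diaphorase/resazurin, and resorufin fluorescence was read at 0 and 20 min.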
IDH1 R132H inh – blocks human mutant IDH1 R132H enzyme; O75874; IDH1-R132H enzyme, NADPH consumption, diaphorase/resazurin fluorescence; Potency, µM (top dose mostly 76.6 µM), most hits filed as inhibitors; 390,000 compounds, 0.093% hits; AID 602179; further: nearly all actives have a fitted effect of over 65% in size
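IDH1-R132H (0.5 ug/mL) preincubated 30 min with compound, then NADPH (0.016 mM) and alpha-KG (2 mM) added; 80 min at RT, pH 7.5. Remaining NADPH coupled via diaphorase/resazurin to fluorescence (540/590 nm); concentration-response curves normalized to no-enzyme control.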
TrxR1 inh – inhibitors of rat thioredoxin reductase 1; O89049; recombinant rTrxR1, NADPH fluorescence consumption, selenite substrate; Potency, µM (titrated, usually from 114 µM), hits mostly inhibitors; 390,000 compounds, 1% hits; further: nearly all actives have a fitted effect of over 65% in size
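Rat TrxR1 (90 nM in the dispensed reagent) was pre-reduced with 400 uM NADPH for 5 min at room temperature, then incubated with compound for 15 min. After 400 uM selenite was added, NADPH fluorescence (Ex 340/Em 450 nm) was followed for 8 min.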
PKM2 activator – activators of human pyruvate kinase M2; P14618; purified PKM2, Kinase-Glo ATP luminescence, activation; response scale: 0% is enzyme alone, no compound; Potency, µM (highest dose often 57.5 µM), usual class: activators; 260,000 compounds, 0.34% hits; further: nearly all actives have a fitted effect of over 55% in size
Target sequence (P14618 whole entry, looked up): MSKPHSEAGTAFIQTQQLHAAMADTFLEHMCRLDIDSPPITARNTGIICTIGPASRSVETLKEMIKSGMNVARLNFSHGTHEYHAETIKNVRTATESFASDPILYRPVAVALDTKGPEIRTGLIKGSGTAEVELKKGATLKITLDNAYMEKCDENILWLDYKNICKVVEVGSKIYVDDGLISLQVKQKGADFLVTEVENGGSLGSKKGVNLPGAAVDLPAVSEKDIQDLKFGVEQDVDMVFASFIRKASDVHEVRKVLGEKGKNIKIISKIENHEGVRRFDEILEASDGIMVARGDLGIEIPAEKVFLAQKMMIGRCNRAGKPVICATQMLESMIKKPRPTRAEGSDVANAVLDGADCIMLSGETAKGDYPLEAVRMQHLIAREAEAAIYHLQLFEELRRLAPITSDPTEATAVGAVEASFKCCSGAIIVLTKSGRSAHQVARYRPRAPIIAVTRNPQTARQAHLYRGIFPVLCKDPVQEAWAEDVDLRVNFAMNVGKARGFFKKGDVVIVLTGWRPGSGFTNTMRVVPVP
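hPK-M2, >95% pure; 0.1 mM ADP / 0.5 mM PEP final; imidazole pH7.2 buffer w/ 7 mM MgCl2, 50 mM KCl; 1 h RT; Kinase-Glo lum. Intermediate enzyme activity for dual inhibitor/activator qHTS.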
TrxR1 substrate – rat thioredoxin reductase 1 substrate activity. O89049. purified TrxR1 substrate turnover, NADPH consumption readout. Potency, µM (top dose mostly 114 µM). 390,000 compounds, 0.01% hits; further: nearly all actives have a fitted effect of over 50% in size
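Rat TrxR1, dispensed at 90 nM, was prereduced with 400 uM NADPH (final) for 5 min at ~22 deg C, then incubated with compound 15 min before 400 uM selenite. A first-read NADPH fluorescence drop versus no-compound background flagged substrates.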
A number is an active result; 0 = inactive; ? = inconclusive; - = not tested or not shown; ! = not active in a repeat; [ ] = remark or other dose. Unless noted, the call rests on the fitted dose curve; in most records, active means well fitted curve in the direction sought with a large enough effect; inconclusive means small, poorly fitted or top-dose-only effect, or another doubt; inactive means no such curve, though single readings can be large; an effect the other way counts as inactive or inconclusive.

SMILES	GLS inh	LDHA inh	IDH1 R132H inh	TrxR1 inh	PKM2 activator	TrxR1 substrate
Clc1ccccc1Cn1nnc2c(Nc3ccccc3)ncnc21	0	0	0	0	0	0
O=C(CCSc1ccccc1Cl)OCC(=O)c1ccc(C2CCCCC2)cc1	-	0	-	-	-	-
CC(C)CN(C(=O)Cn1cnc2c1c(=O)n(C)c(=O)n2C)c1nc2ccccc2s1	-	0	-	-	-	-
O=C1C2C3C=CC(C3=C3CCCCC3)C2C(=O)N1c1ccccc1 (stereo not given)	0	0	0	20µM	0	0
Cc1ccc2c(CN(C)CCOc3ccc(F)cc3)cc(=O)oc2c1	-	-32.8	-	-	-	-
CCOc1ccc(C(=O)Nc2ccc3oc(-c4cccc(C)c4)nc3c2)cc1[N+](=O)[O-]	-	0	-	-	-	-
COc1ccc(NS(=O)(=O)c2ccc(N3C(=O)CCC3=O)cc2)cc1	0	0	0	0	0	0
CC(C)OC(=O)c1ccc2cc(C(=O)OC(C)C)ccc2c1	-	0	-	-	-	-
CCCOc1ccc(C(=O)CCNC(Cc2c[nH]c3ccccc23)C(=O)O)cc1 (stereo not given)	0	0	0	1.8µM	-	0
CCCCCCN(C(=O)CCl)c1ccccc1	0	0	0	17.8µM	0	0
COc1cccc(/C(O)=C/C(=O)C(=O)Nc2ccc(S(=O)(=O)NC(C)=O)cc2)c1	0	0	0	22.4µM	0	0
Cc1ccc(-c2nc(CNC(=O)c3ccccc3)c(C)o2)cc1	-	0	-	-	-	-
O=C1S/C(=C/c2ccc(N3CCOCC3)o2)C(=O)N1Cc1c(F)cccc1Cl	0	0	0	8.9µM	?	0
O=c1[nH]c(Sc2ccc([N+](=O)[O-])cc2[N+](=O)[O-])nc2ccccc12	0	0	0	3.2µM	-	0
CCC(C)S(=O)(=O)c1oc(-c2ccc(F)cc2)nc1S(=O)(=O)c1ccc(F)cc1 (stereo not given)	0	0	0	2µM	-	0
CCOC(=O)C1=C(N)n2c(s/c(=C/c3ccco3)c2=O)=C(C(=O)OC)C1c1ccco1 (stereo not given)	0	0	0	?	0	0
O=C(O)c1ccc(F)c(F)c1F	-	0	-	-	-	-
NS(=O)(=O)c1ccc(NCC2COc3ccccc3O2)c([N+](=O)[O-])c1 (stereo not given)	0	0	0	0	20µM	0
N#Cc1ccccc1NC(=O)COC(=O)c1ccc2c(c1)NC(=O)CS2	-	0	-	-	-	-
CS(=O)(=O)NNC(=O)c1cc2cc3ccccc3nc2s1	0	0	0	0	0	0
O=c1c2ccccc2sn1-c1ccccc1F	7.9µM	-52	0	-	-	-
c1csc(CN2CCOCC2)c1	0	-31	0	0	0	0
CC(=O)Nc1ccc(S(=O)(=O)Nc2nc3ccccc3nc2Nc2cccc(O)c2)cc1	0	0	0	0	0	0
CC(OC(=O)c1cc2c(F)cccc2s1)C(=O)N1CCNC1=O (stereo not given)	-	0	-	-	-	-
CCC(=O)NC(c1ccccc1OC)c1ccc2cccnc2c1O (stereo not given)	0	0	0	0	0	0
SMILES	GLS inh	LDHA inh	IDH1 R132H inh	TrxR1 inh	PKM2 activator	TrxR1 substrate
O=C(Cc1c[nH]c2ccccc12)N1CCN(S(=O)(=O)c2cc(F)ccc2F)CC1	-	-37	-	-	-	-
CC(/C=C/c1ccco1)=N\NC(=O)CNc1cccc(C)c1	0	0	0	0	0	0
O=C(OCC(=O)N(Cc1ccccc1)Cc1ccccc1)c1ccc2ccccc2n1	-	-37	-	-	-	-
C[c-]1[c-](C)[c-](C)[c-](C)[c-]1C.[Fe].c1cc2nccc(N3CCCC3)[c-]2c1 (stereo not given)	13µM!	0	0	?	?	0
N#CCCCN1CCCC1Cc1ccccc1 (stereo not given)	-	0	-	-	-	-
Cc1nc2ccccc2n2c(O)c(CC(=O)O)cc12	0	0	0	35µM	0	0
CN(C)S(=O)(=O)c1ccc(C(=O)/C=C/c2cccnc2)cc1	0	0	0	8.9µM	0	0
Cc1ccc(/C=C2\CCC3=C2OC(N)=C(C#N)C3c2ccc(C)cc2)cc1 (stereo not given)	0	0	0	50µM	0	0
